Measurements from ChEMBL document CHEMBL1961873, “Compounds: GSK PKIS; Assays: Nanosyn kinase panel” (2012).

Molecular target: Serine/threonine-protein kinase PAK 2 (Homo sapiens) (UniProt Q13177)
Details: at 0.1 µM

Sequence of Serine/threonine-protein kinase PAK 2 (Homo sapiens) (Q13177 whole entry): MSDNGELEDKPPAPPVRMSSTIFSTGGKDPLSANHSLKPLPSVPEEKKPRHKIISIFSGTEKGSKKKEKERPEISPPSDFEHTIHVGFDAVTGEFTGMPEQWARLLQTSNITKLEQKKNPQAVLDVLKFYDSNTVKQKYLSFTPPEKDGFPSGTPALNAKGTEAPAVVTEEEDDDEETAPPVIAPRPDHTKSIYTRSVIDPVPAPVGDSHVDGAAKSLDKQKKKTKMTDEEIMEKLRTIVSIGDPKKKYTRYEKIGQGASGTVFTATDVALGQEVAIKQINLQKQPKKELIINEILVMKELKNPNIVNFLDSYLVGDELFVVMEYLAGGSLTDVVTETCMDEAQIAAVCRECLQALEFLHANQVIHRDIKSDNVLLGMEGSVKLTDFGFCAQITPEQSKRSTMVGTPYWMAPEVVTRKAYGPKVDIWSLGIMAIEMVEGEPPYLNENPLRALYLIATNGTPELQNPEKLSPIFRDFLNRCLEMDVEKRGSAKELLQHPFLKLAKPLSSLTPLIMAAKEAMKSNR

Row | SMILES | inhibition [%]
1 | c1ccc(Nc2ncc(-c3ccccc3)o2)cc1 | 0.76
2 | CN(C)C(=O)O[C@H]1CN[C@H](C#Cc2cc3ncnc(Nc4ccc(OCc5cccc(F)c5)c(Cl)c4)c3s2)C1 | 1.72
3 | NS(=O)(=O)c1ccc(N/N=C2\C(=O)Nc3ccc(Cl)cc32)cc1 | 0.72
4 | O=C1Nc2ccccc2/C1=C/Nc1ccc2[nH]c(=O)[nH]c2c1 | 0.87
5 | CN1CCN(C(=O)c2ccc(NC(=O)Nc3ccc(N(C)c4ccnc(Nc5ccc(CS(C)(=O)=O)cc5)n4)cc3)cc2)CC1 | 0.16
6 | COc1ccc(-c2nn3ncccc3c2-c2ccnc(Nc3cccc(C(F)(F)F)c3)n2)cc1 | 0.91
7 | O=S(=O)(CCOCc1ccc(-c2ccc3ncnc(Nc4ccc(OCc5cccc(F)c5)c(Cl)c4)c3c2)o1)c1ccccc1 | -0.35
8 | COc1cccc(-n2ncc3c(N/N=C/c4ccc(S(C)(=O)=O)cc4)ncnc32)c1 | -0.07
9 | Cc1cc(O)cc(C)c1/C=C/c1cncc(C(=O)N(C)C)c1 | 1.73
10 | Cc1ccc2c(-c3ccnc(Nc4cccc(C(F)(F)F)c4)n3)c(-c3ccccc3)nn2n1 | 1.38
11 | CS(=O)(=O)CCNCc1nc(-c2ccc3ncnc(Nc4ccc(OCc5cccc(C(F)(F)F)c5)cc4)c3c2)cs1 | -0.05
12 | Cc1ccc(Nc2ccnc(Nc3cccc(C(N)=O)c3)n2)cc1O | 1.77
13 | CCS(=O)(=O)c1ccc(OC)c(Nc2ncc(-c3cccc(OC)c3)o2)c1 | 2.79
14 | COc1cc2ncnc(Nc3ccc(C)c(O)c3)c2cc1OC | 1.81
15 | COc1cc2ncnc(Nc3ccc4c(cnn4Cc4ccccc4)c3)c2cc1OC | 1.54
16 | NS(=O)(=O)c1cccc(-c2cc3ccncc3cc2OCc2ccccc2)c1 | 3.01
17 | Oc1cccc(-c2nc(-c3ccccc3)[nH]c2-c2ccncc2)c1 | 2.18

Row | SMILES | inhibition [%]
18 | NC(=O)c1sc(-n2cnc3ccccc32)cc1OCc1ccccc1Br | 1.42
19 | Cc1nc(-c2ccccc2)n2nc(NCCCN3CCOCC3)ncc12 | 0.56
20 | Cc1ccc(NC(=O)CC2CC2)cc1-c1ccc(C(=O)NCC2CC2)cc1 | 1.76
21 | NC(=O)c1cccc(Nc2nccc(Nc3cccc(F)c3)n2)c1 | 0.32
22 | Nc1nccc(C#Cc2cncnc2Nc2ccc(OCc3cccc(F)c3)c(Cl)c2)n1 | 1.6
23 | NS(=O)(=O)c1ccc(-c2cc3ccncc3cc2OCc2ccccc2)cc1 | 1.08
24 | CCS(=O)(=O)c1ccc(OC)c(Nc2nccc(N(C)c3ccc4c(C)n[nH]c4c3)n2)c1 | 1.58
25 | COc1cccc(-n2nc(C)c3c(N/N=C(\C)c4ccncc4)ncnc32)c1 | -1.35
26 | COC(=O)c1ccc2c(c1)C(=Cc1cc(Br)c(O)c(Br)c1)C(=O)N2 | 1.7
27 | COc1cccc(-n2ncc3c(N/N=C/c4ccc(C)cc4)ncnc32)c1 | 1.75
28 | NS(=O)(=O)c1ccc(Nc2cc(-c3cccc(O)c3)n[nH]2)cc1 | 3.22
29 | Cc1cc(-c2ccccn2)cc(C)c1/C=C/c1cncc(-c2nn[nH]n2)c1 | 1.95
30 | CCn1c(-c2nonc2N)nc2c(C#CC(C)(C)O)nc(OCCNC)cc21 | 1.23
31 | O=C(Nc1ccc(Oc2ccc3[nH]c(NC(=O)c4ccco4)nc3c2)cc1)Nc1cc(C(F)(F)F)ccc1F | 0.17
32 | Cc1ccc2c(-c3ccnc(Nc4ccc5c(c4)OCCO5)n3)c(-c3ccc(C(F)(F)F)cc3)nn2n1 | 0.68
33 | [O-][S+]1CCN(Cc2ccc(-c3ccc4ncnc(Nc5ccc(OCc6ccccc6)c(Cl)c5)c4c3)o2)CC1 | 0.11

Molecular target: Serine/threonine-protein kinase PAK 2 (Homo sapiens) (UniProt Q13177)
Details: at 1 µM

Row | SMILES | inhibition [%]
34 | c1ccc(Nc2ncc(-c3ccccc3)o2)cc1 | 2.87
35 | CN(C)C(=O)O[C@H]1CN[C@H](C#Cc2cc3ncnc(Nc4ccc(OCc5cccc(F)c5)c(Cl)c4)c3s2)C1 | -0.31
36 | NS(=O)(=O)c1ccc(N/N=C2\C(=O)Nc3ccc(Cl)cc32)cc1 | 1.37
37 | O=C1Nc2ccccc2/C1=C/Nc1ccc2[nH]c(=O)[nH]c2c1 | 1.53
38 | CN1CCN(C(=O)c2ccc(NC(=O)Nc3ccc(N(C)c4ccnc(Nc5ccc(CS(C)(=O)=O)cc5)n4)cc3)cc2)CC1 | 1.51
39 | COc1ccc(-c2nn3ncccc3c2-c2ccnc(Nc3cccc(C(F)(F)F)c3)n2)cc1 | -0.8
40 | O=S(=O)(CCOCc1ccc(-c2ccc3ncnc(Nc4ccc(OCc5cccc(F)c5)c(Cl)c4)c3c2)o1)c1ccccc1 | 0.7
41 | COc1cccc(-n2ncc3c(N/N=C/c4ccc(S(C)(=O)=O)cc4)ncnc32)c1 | -0.47
42 | Cc1cc(O)cc(C)c1/C=C/c1cncc(C(=O)N(C)C)c1 | 0.38
43 | Cc1ccc2c(-c3ccnc(Nc4cccc(C(F)(F)F)c4)n3)c(-c3ccccc3)nn2n1 | 1.7
44 | CS(=O)(=O)CCNCc1nc(-c2ccc3ncnc(Nc4ccc(OCc5cccc(C(F)(F)F)c5)cc4)c3c2)cs1 | -0.1
45 | Cc1ccc(Nc2ccnc(Nc3cccc(C(N)=O)c3)n2)cc1O | 1.45
46 | CCS(=O)(=O)c1ccc(OC)c(Nc2ncc(-c3cccc(OC)c3)o2)c1 | 1.98
47 | COc1cc2ncnc(Nc3ccc(C)c(O)c3)c2cc1OC | 2.35
48 | COc1cc2ncnc(Nc3ccc4c(cnn4Cc4ccccc4)c3)c2cc1OC | 2.6
49 | NS(=O)(=O)c1cccc(-c2cc3ccncc3cc2OCc2ccccc2)c1 | 2.6
50 | Oc1cccc(-c2nc(-c3ccccc3)[nH]c2-c2ccncc2)c1 | 1.52

Row | SMILES | inhibition [%]
51 | NC(=O)c1sc(-n2cnc3ccccc32)cc1OCc1ccccc1Br | 2.45
52 | Cc1nc(-c2ccccc2)n2nc(NCCCN3CCOCC3)ncc12 | 0.27
53 | Cc1ccc(NC(=O)CC2CC2)cc1-c1ccc(C(=O)NCC2CC2)cc1 | 1.56
54 | NC(=O)c1cccc(Nc2nccc(Nc3cccc(F)c3)n2)c1 | 0.69
55 | Nc1nccc(C#Cc2cncnc2Nc2ccc(OCc3cccc(F)c3)c(Cl)c2)n1 | 2.31
56 | NS(=O)(=O)c1ccc(-c2cc3ccncc3cc2OCc2ccccc2)cc1 | 0.46
57 | CCS(=O)(=O)c1ccc(OC)c(Nc2nccc(N(C)c3ccc4c(C)n[nH]c4c3)n2)c1 | 1.86
58 | COc1cccc(-n2nc(C)c3c(N/N=C(\C)c4ccncc4)ncnc32)c1 | -0.3
59 | COC(=O)c1ccc2c(c1)C(=Cc1cc(Br)c(O)c(Br)c1)C(=O)N2 | 1.99
60 | COc1cccc(-n2ncc3c(N/N=C/c4ccc(C)cc4)ncnc32)c1 | 1.47
61 | NS(=O)(=O)c1ccc(Nc2cc(-c3cccc(O)c3)n[nH]2)cc1 | 2.59
62 | Cc1cc(-c2ccccn2)cc(C)c1/C=C/c1cncc(-c2nn[nH]n2)c1 | 2.95
63 | CCn1c(-c2nonc2N)nc2c(C#CC(C)(C)O)nc(OCCNC)cc21 | 2.27
64 | O=C(Nc1ccc(Oc2ccc3[nH]c(NC(=O)c4ccco4)nc3c2)cc1)Nc1cc(C(F)(F)F)ccc1F | 0.57
65 | Cc1ccc2c(-c3ccnc(Nc4ccc5c(c4)OCCO5)n3)c(-c3ccc(C(F)(F)F)cc3)nn2n1 | -0.11
66 | [O-][S+]1CCN(Cc2ccc(-c3ccc4ncnc(Nc5ccc(OCc6ccccc6)c(Cl)c5)c4c3)o2)CC1 | 0.24
